This is an account of results in PubChem BioAssay (EPA / NIEHS).

The structures appear in SMILES notation. Records with an inconclusive call do not appear. The source made the active and inactive calls. Rule for the calls, unless noted: active = hit-call score of the fitted dose curve at least 0.9, where 1 is the maximum; inconclusive = response in the unintended direction; inactive = score below 0.9.

In experiment [1] the target is Estrogen receptor beta (Homo sapiens) (UniProt Q92731). As to the kind of experiment: OT_ER_ERbERb_1440: Odyssey Thera (OT) 24-hour HEK293T Protein-Complementation Assay for Estrogen Receptor-beta/-beta Homodimer (AID 2283380).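 Note: fluorescence gain from ER beta LBD homodimer complementation read by laser scanning cytometry; scored as signal increase over DMSO baseline for both agonists and antagonists.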 The essentials:
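Fluorescence increase, nuclear for agonists or whole-cell for antagonists, relative to DMSO vehicle, quantified by laser scanning cytometer after fixation and Draq5 staining. Readout from 24 h treatment of HEK293T cells carrying complementation-paired ER beta LBD (aa 310-547).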

Experiment [2] deals with Estrogen receptor (Homo sapiens) (UniProt P03372). As to the kind of experiment: OT_ERa_GFPERaERE_0480: Odyssey Thera (OT) 8-hour HeLa Transcription Induction Assay for Estrogen Receptor (AID 2283381; active = hit-call score of the fitted dose curve at least 0.9, where 1 is the maximum; inactive = score below 0.9). The essentials:
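Cells (HeLa) receive compound; after 8 h, reporter fluorescence is imaged and quantified by high-content analysis. Gain-of-signal relative to DMSO gives the endpoint.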

Experiment [3] shares this target. As to the kind of experiment: OT_ERa_GFPERaERE_0120: Odyssey Thera (OT) 2-hour HeLa Transcription Induction Assay for Estrogen Receptor (AID 2283382). The essentials: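 Measures ESR1 pathway reporter gain-of-signal in HeLa cells after a 2-hour treatment, detected as fluorescent protein induction by microscopy, DMSO as baseline.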
In experiment [4] the target is Retinoic acid receptor RXR-alpha (Homo sapiens) (UniProt P19793). As to the kind of experiment: OT_NURR1_NURR1RXRa_0480: Odyssey Thera (OT) 8-hour HEK293T Protein Complementation Assay for Nurr1/retinoid X receptor (RXR) (AID 2283385). The essentials:
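Compounds are applied to HEK293T cells carrying Nurr1 and RXRα linked to reporter fragments. After 8 h, fluorescence intensity reports heterodimer formation, with DMSO as baseline.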

The target is the same in experiment [5]. As to the kind of experiment: OT_NURR1_NURR1RXRa_1440: Odyssey Thera (OT) 24-hour HEK293T Protein Complementation Assay for Nurr1/retinoid X receptor (RXR) (AID 2283386). The essentials: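 Measured as fluorescence from a reconstituted split reporter, this 24 h HEK293T complementation assay scores compound-induced gain of Nurr1/RXRα association relative to DMSO.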

For experiment [6], the target named is Peroxisome proliferator-activated receptor gamma (Homo sapiens) (UniProt P37231). As to the kind of experiment: OT_PPARg_PPARgSRC1_0480: Odyssey Thera (OT) 8-hour Protein-Complementation Assay for Peroxisome Proliferator-activated Receptor Gamma / SRC-1 Co-activator (AID 2283387).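 Note: nuclear to cytoplasmic split Venus YFP fluorescence ratio reporting PPARg SRC-1 interaction.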 The essentials: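 Protein-fragment complementation of split Venus YFP reports PPARg/SRC-1 interaction in HEK293T (transfected 48 h before treatment), exposed 8 h. Readout: N/C fluorescence ratio at 488 nm from imaging, Draq5 for segmentation, positive fit relative to DMSO.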
Peroxisome proliferator-activated receptor gamma (Homo sapiens), sequence (P37231 whole entry, looked up, the tested form may be a part): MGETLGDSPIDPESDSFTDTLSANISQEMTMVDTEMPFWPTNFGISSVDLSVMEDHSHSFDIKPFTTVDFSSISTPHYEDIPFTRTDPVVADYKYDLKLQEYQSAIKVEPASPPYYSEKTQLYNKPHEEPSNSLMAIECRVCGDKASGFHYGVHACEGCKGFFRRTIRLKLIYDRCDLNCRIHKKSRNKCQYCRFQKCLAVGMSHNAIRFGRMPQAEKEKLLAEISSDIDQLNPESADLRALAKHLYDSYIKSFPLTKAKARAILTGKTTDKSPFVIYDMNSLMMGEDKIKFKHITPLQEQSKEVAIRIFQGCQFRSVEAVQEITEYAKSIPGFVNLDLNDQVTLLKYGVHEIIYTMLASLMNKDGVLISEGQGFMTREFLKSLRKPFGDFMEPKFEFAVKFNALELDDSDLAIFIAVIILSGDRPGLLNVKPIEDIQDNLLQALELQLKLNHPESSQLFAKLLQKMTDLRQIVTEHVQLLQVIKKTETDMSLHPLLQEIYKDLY

The target is the same in experiment [7]. As to the kind of experiment: OT_PPARg_PPARgSRC1_1440: Odyssey Thera (OT) 24-hour Protein-Complementation Assay for Peroxisome Proliferator-activated Receptor Gamma/ SRC-1 Co-activator (AID 2283388).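 Note: nuclear to cytoplasmic ratio of reconstituted Venus YFP fluorescence in fixed imaged cells.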 The essentials:
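Transient HEK293T, YFP fragments 1-158/159-239 (mutant IFP1/IFP2) fused to PPARg/SRC-1; 24 h dosing; fix 4% formaldehyde, Draq5; Opera imaging 488/635 nm; N/C ratio, gain vs DMSO.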

Experiment [8] addresses Bile acid receptor (Homo sapiens) (UniProt Q96RI1). As to the kind of experiment: OT_FXR_FXRSRC1_0480: Odyssey Thera (OT) 8-hour HEK293T Protein-Complementation Assay for Farnesoid X receptor/SRC-1 Co-activator (AID 2283383). The essentials: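 Co-activator recruitment to FXR was measured in living HEK293T cells, where interaction of the two fused partners restored an active fluorescent reporter. Signal gain after 8 h treatment was referenced to DMSO.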

Retinoic acid receptor RXR-alpha (Homo sapiens), sequence (P19793 whole entry, looked up, the tested form may be a part): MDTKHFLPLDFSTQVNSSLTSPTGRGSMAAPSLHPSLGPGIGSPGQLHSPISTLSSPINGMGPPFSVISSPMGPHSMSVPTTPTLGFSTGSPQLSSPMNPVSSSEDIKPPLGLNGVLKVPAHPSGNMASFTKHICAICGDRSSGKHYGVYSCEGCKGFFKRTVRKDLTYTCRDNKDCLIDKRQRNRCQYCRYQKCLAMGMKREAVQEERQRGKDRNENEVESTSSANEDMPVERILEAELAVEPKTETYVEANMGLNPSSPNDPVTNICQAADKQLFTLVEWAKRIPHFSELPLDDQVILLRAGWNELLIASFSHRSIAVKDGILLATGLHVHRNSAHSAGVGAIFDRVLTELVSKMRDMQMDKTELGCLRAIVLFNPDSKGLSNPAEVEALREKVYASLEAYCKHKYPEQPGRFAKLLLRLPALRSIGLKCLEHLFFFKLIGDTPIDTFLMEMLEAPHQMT
Estrogen receptor (Homo sapiens), sequence (P03372 whole entry, looked up): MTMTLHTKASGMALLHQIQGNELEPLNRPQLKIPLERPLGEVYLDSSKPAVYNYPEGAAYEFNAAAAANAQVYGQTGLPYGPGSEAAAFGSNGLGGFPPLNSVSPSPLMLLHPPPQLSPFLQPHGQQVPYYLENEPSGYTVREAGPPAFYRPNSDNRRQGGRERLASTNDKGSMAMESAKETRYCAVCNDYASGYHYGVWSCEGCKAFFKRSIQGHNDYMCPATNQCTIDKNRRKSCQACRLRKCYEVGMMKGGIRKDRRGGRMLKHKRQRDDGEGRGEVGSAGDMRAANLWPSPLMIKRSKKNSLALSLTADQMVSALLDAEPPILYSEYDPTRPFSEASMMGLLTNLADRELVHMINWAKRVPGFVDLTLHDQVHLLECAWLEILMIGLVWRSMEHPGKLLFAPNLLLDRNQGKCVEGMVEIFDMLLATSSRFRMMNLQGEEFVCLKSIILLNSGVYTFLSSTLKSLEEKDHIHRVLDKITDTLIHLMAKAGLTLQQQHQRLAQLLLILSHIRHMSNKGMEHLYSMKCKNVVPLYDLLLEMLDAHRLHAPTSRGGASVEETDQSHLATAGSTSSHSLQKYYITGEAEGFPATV
Estrogen receptor beta (Homo sapiens), sequence (Q92731 whole entry, looked up, the tested form may be a part): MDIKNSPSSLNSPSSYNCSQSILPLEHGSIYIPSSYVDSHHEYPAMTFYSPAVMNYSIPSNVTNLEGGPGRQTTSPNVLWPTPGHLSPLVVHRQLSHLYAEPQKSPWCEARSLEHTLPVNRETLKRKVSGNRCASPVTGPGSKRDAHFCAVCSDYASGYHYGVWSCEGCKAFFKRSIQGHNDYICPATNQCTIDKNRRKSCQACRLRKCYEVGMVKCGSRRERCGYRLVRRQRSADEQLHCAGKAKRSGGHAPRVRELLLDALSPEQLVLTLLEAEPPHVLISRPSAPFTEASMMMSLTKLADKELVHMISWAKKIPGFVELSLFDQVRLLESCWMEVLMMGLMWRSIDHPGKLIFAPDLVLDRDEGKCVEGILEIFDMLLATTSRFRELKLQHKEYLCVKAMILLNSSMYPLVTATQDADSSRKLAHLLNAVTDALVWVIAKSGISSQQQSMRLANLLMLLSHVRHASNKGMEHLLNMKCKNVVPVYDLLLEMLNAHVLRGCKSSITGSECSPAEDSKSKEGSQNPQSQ
Bile acid receptor (Homo sapiens), sequence (Q96RI1 whole entry, looked up, the tested form may be a part): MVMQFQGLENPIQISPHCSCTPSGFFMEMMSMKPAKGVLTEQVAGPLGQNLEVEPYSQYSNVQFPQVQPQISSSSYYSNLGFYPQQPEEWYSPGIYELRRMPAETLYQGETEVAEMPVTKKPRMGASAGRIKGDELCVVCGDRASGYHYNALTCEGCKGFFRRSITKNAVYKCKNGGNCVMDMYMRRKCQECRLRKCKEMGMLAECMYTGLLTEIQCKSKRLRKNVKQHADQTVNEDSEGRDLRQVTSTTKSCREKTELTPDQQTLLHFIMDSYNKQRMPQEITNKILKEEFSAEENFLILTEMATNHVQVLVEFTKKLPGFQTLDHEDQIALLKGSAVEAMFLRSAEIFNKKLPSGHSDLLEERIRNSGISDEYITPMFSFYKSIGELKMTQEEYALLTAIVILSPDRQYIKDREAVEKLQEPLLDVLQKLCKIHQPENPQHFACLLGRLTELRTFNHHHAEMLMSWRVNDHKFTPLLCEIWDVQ

`Cn1c([N+](=O)[O-])cnc1COC(N)=O`: the outcome in experiment [1], in experiment [2], in experiment [3], in experiment [4], in experiment [5] and in experiment [6] was inactive. The outcome in experiment [7] was inactive.
Turning to `Cc1ccc(C(C)(C)C)cc1`, the outcome in experiment [2], in experiment [3], in experiment [4], in experiment [5], in experiment [6] and in experiment [7] was inactive.
Broadly, the AC50 is the midpoint of the concentration-response curve, whichever way the signal moves. Consider `CC1=CC[C@H]2C[C@@H]1C2(C)C`, for which the call in experiment [1], in experiment [5], in experiment [6] and in experiment [7] was inactive. Further, the AC50 in experiment [2] was 93.4 µM (active); in experiment [3] it was 93.6 µM (active).
For `C1=Cc2ccccc2C1`, the call in experiment [2], in experiment [3], in experiment [5], in experiment [6] and in experiment [7] was inactive.
In the case of `c1c[nH]cn1`, the result in experiment [1], in experiment [2], in experiment [3], in experiment [6] and in experiment [7] was inactive.
In the case of `C=CC(=O)NC(C)(C)CS(=O)(=O)O`, the result in experiment [1], in experiment [2], in experiment [3], in experiment [6] and in experiment [7] was inactive.
Take `CCCCCCCOC(=O)CCC`: the result in experiment [1], in experiment [2], in experiment [3], in experiment [4], in experiment [5] and in experiment [6] was inactive. Moreover, in experiment [7], the molecule was called inactive.
On to `Cc1cc(C)c(C)cc1C`, for which the call in experiment [2], in experiment [3], in experiment [8], in experiment [4], in experiment [5] and in experiment [6] was inactive. In addition, the outcome in experiment [7] was inactive.
For the molecule `O=C(C=Cc1ccccc1)OCc1ccccc1`, the call in experiment [1], in experiment [2], in experiment [3], in experiment [4], in experiment [6] and in experiment [7] was inactive.
On to `O=C1CCCC1`, for which the result in experiment [1], in experiment [3], in experiment [5], in experiment [6] and in experiment [7] was inactive. The AC50 in experiment [2] was 48.4 µM (active).
As to `CC(C)c1ccc2cc(C(C)C)ccc2c1`, the call in experiment [1], in experiment [2], in experiment [3], in experiment [4], in experiment [6] and in experiment [7] was inactive. Further, the AC50 in experiment [5] is 97.6 µM (active).
With `Cc1ccc(C(C)c2ccc(C)c(C)c2)cc1C`, the molecule was called inactive in experiment [1], in experiment [2], in experiment [3] and in experiment [7]. Besides, the AC50 in experiment [4] was 83.5 µM (active); in experiment [5] it was 76.4 µM (active).
Take `CNC(=S)NN`: the result in experiment [1], in experiment [2], in experiment [3], in experiment [5], in experiment [6] and in experiment [7] was inactive. Further, the AC50 in experiment [4] is 50 µM (active).
Regarding `O=C(c1ccccc1)C1CCC1`, the result in experiment [1], in experiment [2], in experiment [3], in experiment [4], in experiment [6] and in experiment [7] was inactive.
Take `O=C1C(N(CO)C(=O)NCO)N(CO)C(=O)N1CO` (centres undefined): the molecule was classed as inactive in experiment [1], in experiment [2], in experiment [3], in experiment [6] and in experiment [7].
As to `C=C[Si](C)(C)O[Si](C)(C)C=C`, the call in experiment [2], in experiment [3], in experiment [4], in experiment [5], in experiment [6] and in experiment [7] was inactive.
Regarding `OC1CCCC1`, the outcome in experiment [1], in experiment [2], in experiment [3], in experiment [5], in experiment [6] and in experiment [7] was inactive.
Turning to `CO[Si](OC)(OC)c1ccccc1`, the molecule was classed as inactive in experiment [1], in experiment [2], in experiment [3], in experiment [4], in experiment [5] and in experiment [6]. The outcome in experiment [7] was inactive.
As for `CCO[Si](C)(OCC)OCC`, the result in experiment [1], in experiment [2], in experiment [3] and in experiment [5] was inactive.
Regarding `O=C(OCC1CCC2OC2C1)C1CCC2OC2C1` (centres undefined), the result in experiment [2], in experiment [3], in experiment [4], in experiment [5], in experiment [6] and in experiment [7] was inactive.
For `CCCCCCC1(C)CCC(=O)O1` (centres undefined), the molecule was classed as inactive in experiment [2], in experiment [3], in experiment [6] and in experiment [7].
Regarding `OC1CCCCCCCCCCC1`, the molecule was classed as inactive in experiment [2], in experiment [3], in experiment [5], in experiment [6] and in experiment [7].
`c1ccc2c(c1)ccc1cc3c(ccc4ccccc43)cc12`: the molecule was called inactive in experiment [2], in experiment [3], in experiment [8] and in experiment [5].
In the case of `CC(CC=O)CCCC(C)(C)O` (centres undefined), the outcome in experiment [2], in experiment [3], in experiment [4], in experiment [5], in experiment [6] and in experiment [7] was inactive.
For the molecule `NC(=O)N=NC(N)=O`, the molecule was classed as inactive in experiment [1], in experiment [2], in experiment [6] and in experiment [7]. In addition, in experiment [3], the AC50 was 12.1 µM (active).
